# Assay results published in publication PMC7862700, “An all-to-all approach to the identification of sequence-specific readers for epigenetic DNA modifications on cytosine”.
# What was measured:
# Assay in all cases: DAPPL (digital affinity profiling via proximity ligation, sequencing); 10 mM Tris-HCl pH 7.5, 50 mM NaCl, 1 mM DTT, 4% glycerol, room temperature, 30 min; GST-TFs on glutathione beads, 16-mer random dsDNA library, 0.1% formaldehyde crosslink after washing; high values mean tight binding
# [1] = molecular target: T1, FLI1 (Homo sapiens, UniProt Q01543 1-452); conditions: protein: recombinant; tags: N-terminal GST; dsDNA, one strand shown
# T1 sequence: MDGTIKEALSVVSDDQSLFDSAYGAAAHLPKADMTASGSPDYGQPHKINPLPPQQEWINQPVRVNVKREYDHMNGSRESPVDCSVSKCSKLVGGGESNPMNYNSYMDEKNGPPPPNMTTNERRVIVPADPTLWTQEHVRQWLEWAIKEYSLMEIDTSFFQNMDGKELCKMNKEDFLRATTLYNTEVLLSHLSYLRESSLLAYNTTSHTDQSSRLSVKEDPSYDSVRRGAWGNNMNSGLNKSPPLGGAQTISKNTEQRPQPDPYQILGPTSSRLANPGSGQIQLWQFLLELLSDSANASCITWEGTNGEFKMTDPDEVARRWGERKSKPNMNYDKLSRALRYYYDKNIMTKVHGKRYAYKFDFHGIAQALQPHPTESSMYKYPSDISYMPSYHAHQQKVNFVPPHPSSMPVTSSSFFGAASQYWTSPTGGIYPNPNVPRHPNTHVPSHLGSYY
# Method in brief: (§1)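 Beads coated with glutathione captured GST-fused human transcription factors that had been expressed in yeast, and the factors were then given DNA barcodes and pooled with a tag-only sample. The pools were incubated with 200 nmole of a random double-stranded 16-mer DNA library in Tris/NaCl/DTT/glycerol buffer for 30 min at room temperature, washed, crosslinked with 0.1% formaldehyde and proximity-ligated with BsaI/T4 ligase at 37 °C for 1 h. PCR amplification and Illumina NextSeq500 sequencing came last. Binding signal is each hexamer's read frequency for a factor divided by its frequency for the tag-only sample.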
# [2] = molecular target: T2, ELK1 (Homo sapiens, UniProt P19419 1-428); conditions: protein: recombinant; tags: N-terminal GST; dsDNA, one strand shown
# T2 sequence: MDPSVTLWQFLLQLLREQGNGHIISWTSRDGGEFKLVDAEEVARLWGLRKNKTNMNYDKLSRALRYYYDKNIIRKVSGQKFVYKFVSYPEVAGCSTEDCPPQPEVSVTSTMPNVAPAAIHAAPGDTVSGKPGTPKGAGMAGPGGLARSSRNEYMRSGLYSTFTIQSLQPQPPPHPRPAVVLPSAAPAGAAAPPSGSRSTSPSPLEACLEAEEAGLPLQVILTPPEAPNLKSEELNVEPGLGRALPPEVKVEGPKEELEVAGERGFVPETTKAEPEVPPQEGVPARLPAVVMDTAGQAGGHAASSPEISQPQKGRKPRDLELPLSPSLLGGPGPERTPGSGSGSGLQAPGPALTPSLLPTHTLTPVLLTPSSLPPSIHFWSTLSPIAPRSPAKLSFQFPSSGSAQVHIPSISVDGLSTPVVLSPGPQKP
# Method in brief: as §1
# [3] = molecular target: T3, GABPA (Homo sapiens, UniProt Q06546 1-454); conditions: protein: recombinant; tags: N-terminal GST; dsDNA, one strand shown
# T3 sequence: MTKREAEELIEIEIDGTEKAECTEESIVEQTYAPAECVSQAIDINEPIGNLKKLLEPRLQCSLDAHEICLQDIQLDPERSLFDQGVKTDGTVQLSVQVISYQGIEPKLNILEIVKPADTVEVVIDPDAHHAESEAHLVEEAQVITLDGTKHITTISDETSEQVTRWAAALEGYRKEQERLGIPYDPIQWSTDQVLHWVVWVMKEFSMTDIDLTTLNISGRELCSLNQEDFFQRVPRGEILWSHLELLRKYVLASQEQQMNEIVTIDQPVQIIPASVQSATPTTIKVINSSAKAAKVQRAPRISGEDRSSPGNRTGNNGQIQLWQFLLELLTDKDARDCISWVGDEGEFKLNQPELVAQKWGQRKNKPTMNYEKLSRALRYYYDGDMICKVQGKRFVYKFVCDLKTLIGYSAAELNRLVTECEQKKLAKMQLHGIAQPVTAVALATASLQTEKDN
# Method in brief: as §1
# [4] = molecular target: T4, ERG (Homo sapiens, UniProt P11308 1-479); conditions: protein: recombinant; tags: N-terminal GST; dsDNA, one strand shown
# T4 sequence: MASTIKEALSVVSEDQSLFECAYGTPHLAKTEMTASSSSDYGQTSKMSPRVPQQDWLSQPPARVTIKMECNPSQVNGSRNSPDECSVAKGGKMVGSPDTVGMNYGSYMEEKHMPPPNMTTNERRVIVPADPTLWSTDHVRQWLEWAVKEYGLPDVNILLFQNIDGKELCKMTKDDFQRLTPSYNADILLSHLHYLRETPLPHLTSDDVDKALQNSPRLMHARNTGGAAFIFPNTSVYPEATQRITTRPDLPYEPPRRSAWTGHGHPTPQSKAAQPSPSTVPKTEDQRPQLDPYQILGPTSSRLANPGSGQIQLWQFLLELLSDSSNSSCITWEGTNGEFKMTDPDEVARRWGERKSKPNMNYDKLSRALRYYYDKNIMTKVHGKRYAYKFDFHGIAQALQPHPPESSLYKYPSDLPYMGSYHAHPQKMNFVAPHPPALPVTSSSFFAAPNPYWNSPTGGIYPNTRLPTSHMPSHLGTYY
# Method in brief: as §1
# [5] = molecular target: ELF1 (Homo sapiens, UniProt P32519 1-619); conditions: protein: recombinant; tags: N-terminal GST; dsDNA, one strand shown
# Method in brief: as §1
# [6] = molecular target: T5, EHF (Homo sapiens, UniProt Q9NZC4 1-300); conditions: protein: recombinant; tags: N-terminal GST; dsDNA, one strand shown
# T5 sequence: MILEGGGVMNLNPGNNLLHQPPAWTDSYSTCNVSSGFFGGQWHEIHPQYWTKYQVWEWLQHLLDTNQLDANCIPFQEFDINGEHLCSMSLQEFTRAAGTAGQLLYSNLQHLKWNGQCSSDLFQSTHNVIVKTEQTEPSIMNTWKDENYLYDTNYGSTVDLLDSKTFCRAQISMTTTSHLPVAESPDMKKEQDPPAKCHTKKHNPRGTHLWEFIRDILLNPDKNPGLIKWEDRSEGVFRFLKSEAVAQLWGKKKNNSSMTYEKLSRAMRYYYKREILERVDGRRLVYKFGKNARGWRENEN
# Method in brief: as §1
# [7] = molecular target: SPI1 (Homo sapiens, UniProt P17947 1-270); conditions: protein: recombinant; tags: N-terminal GST; dsDNA, one strand shown
# Method in brief: as §1
# [8] = molecular target: SPIB (Homo sapiens, UniProt Q01892 1-262); conditions: protein: recombinant; tags: N-terminal GST; dsDNA, one strand shown
# Method in brief: as §1
# [9] = molecular target: T6, ELK3 (Homo sapiens, UniProt P41970 1-407); conditions: protein: recombinant; tags: N-terminal GST; dsDNA, one strand shown
# T6 sequence: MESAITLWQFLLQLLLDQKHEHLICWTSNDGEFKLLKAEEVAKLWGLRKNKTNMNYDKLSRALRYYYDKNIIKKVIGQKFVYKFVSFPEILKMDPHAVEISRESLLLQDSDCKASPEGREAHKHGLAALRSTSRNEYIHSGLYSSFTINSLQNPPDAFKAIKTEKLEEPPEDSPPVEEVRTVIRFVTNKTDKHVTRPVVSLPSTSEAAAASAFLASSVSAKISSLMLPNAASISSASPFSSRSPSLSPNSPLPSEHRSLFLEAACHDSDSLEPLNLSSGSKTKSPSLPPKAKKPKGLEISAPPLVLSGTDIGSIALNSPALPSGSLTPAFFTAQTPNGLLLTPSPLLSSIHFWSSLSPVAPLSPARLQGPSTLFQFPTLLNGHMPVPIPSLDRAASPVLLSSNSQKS
# Method in brief: as §1
# [10] = molecular target: T7, FEV (Homo sapiens, UniProt Q99581 1-238); conditions: protein: recombinant; tags: N-terminal GST; dsDNA, one strand shown
# T7 sequence: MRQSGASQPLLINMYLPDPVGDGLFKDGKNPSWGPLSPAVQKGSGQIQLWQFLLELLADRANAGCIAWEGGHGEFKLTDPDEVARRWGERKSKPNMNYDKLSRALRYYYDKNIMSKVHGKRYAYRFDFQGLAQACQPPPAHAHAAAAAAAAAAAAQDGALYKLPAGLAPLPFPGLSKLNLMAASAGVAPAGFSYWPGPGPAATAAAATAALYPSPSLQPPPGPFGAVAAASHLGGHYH
# Method in brief: as §1
# [11] = molecular target: ETV5 (Homo sapiens, UniProt P41161 1-510); conditions: protein: recombinant; tags: N-terminal GST; dsDNA, one strand shown
# Method in brief: as §1
# [12] = molecular target: HSF1 (Homo sapiens, UniProt Q00613 1-529); conditions: protein: recombinant; tags: N-terminal GST; chain copies: 3; dsDNA, one strand shown
# Method in brief: as §1
# [13] = molecular target: T8, SPIC (Homo sapiens, UniProt Q8N5J4 1-248); conditions: protein: recombinant; tags: N-terminal GST; dsDNA, one strand shown
# T8 sequence: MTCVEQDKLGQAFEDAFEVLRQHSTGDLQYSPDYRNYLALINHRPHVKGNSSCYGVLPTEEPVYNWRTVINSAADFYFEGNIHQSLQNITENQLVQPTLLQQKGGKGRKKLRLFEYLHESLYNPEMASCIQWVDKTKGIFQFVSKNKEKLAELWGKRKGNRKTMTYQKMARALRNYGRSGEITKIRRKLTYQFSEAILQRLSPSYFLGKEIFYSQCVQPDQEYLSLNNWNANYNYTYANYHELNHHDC
# Method in brief: as §1
# [14] = molecular target: ELF4 (Homo sapiens, UniProt Q99607 1-663); conditions: protein: recombinant; tags: N-terminal GST; dsDNA, one strand shown
# Method in brief: as §1
# [15] = molecular target: T9, ELK4 (Homo sapiens, UniProt P28324-2 1-405); conditions: protein: recombinant; tags: N-terminal GST; dsDNA, one strand shown
# T9 sequence: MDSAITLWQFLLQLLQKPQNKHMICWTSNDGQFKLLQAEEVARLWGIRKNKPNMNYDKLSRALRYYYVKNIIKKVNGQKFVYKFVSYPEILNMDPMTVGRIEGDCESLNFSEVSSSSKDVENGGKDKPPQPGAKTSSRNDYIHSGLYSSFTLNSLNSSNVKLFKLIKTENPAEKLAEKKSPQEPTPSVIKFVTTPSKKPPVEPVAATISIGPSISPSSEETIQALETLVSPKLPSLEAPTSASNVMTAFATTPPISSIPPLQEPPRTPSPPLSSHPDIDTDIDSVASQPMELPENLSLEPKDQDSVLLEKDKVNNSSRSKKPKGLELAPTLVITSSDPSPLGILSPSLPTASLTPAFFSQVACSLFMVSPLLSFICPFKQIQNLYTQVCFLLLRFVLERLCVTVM
# Method in brief: as §1
# [16] = molecular target: T10, ETV2 (Homo sapiens, UniProt O00321 1-342); conditions: protein: recombinant; tags: N-terminal GST; dsDNA, one strand shown
# T10 sequence: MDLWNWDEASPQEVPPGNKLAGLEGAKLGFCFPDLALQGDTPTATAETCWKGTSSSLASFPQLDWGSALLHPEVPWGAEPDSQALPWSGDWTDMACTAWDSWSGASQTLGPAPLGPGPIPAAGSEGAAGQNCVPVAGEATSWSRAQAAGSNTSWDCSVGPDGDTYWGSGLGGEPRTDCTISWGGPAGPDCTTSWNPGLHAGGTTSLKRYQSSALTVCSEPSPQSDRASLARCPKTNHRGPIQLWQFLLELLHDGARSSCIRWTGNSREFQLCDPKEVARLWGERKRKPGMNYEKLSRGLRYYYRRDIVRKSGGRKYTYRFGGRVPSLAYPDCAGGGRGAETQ
# Method in brief: as §1
# [17] = molecular target: T11, ELF3 (Homo sapiens, UniProt P78545 1-371); conditions: protein: recombinant; tags: N-terminal GST; dsDNA, one strand shown
# T11 sequence: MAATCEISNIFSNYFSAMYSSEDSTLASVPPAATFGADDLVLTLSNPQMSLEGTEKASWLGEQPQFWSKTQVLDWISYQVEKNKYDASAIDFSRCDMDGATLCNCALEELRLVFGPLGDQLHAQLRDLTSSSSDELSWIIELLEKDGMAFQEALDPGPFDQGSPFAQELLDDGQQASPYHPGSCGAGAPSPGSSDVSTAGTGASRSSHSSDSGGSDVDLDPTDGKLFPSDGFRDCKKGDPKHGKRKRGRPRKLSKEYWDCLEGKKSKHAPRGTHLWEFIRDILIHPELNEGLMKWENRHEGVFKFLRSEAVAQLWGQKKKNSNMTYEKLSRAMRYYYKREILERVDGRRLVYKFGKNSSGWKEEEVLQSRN
# Method in brief: as §1
# [18] = molecular target: CRX (Homo sapiens, UniProt O43186 1-299); conditions: protein: recombinant; tags: N-terminal GST; dsDNA, one strand shown
# Method in brief: as §1
# [19] = molecular target: ETV1 (Homo sapiens, UniProt P50549 1-477); conditions: protein: recombinant; tags: N-terminal GST; dsDNA, one strand shown
# Method in brief: as §1
# ETV5, sequence (P41161 whole entry): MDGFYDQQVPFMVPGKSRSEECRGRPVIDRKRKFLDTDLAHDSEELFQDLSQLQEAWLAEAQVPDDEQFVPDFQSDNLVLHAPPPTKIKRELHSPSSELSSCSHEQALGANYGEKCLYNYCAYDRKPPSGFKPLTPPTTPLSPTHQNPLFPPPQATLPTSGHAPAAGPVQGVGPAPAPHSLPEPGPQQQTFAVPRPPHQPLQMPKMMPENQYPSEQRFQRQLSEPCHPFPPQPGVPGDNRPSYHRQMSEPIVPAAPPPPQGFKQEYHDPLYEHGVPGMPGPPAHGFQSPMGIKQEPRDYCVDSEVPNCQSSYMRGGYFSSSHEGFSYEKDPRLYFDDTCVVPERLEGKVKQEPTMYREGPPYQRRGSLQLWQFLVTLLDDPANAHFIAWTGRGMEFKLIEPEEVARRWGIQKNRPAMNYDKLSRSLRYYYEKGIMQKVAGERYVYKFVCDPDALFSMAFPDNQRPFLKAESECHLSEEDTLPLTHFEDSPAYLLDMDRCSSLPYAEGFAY
# CRX, sequence (O43186 whole entry): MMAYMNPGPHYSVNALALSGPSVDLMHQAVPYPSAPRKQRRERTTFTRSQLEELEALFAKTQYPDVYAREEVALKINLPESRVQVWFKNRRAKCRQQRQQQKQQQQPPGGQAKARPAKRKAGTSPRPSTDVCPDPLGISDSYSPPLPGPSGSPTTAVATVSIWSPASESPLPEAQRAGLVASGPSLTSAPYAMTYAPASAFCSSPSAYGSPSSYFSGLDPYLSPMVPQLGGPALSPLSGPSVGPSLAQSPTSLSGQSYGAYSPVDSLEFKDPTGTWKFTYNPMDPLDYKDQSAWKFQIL
# ELF4, sequence (Q99607 whole entry): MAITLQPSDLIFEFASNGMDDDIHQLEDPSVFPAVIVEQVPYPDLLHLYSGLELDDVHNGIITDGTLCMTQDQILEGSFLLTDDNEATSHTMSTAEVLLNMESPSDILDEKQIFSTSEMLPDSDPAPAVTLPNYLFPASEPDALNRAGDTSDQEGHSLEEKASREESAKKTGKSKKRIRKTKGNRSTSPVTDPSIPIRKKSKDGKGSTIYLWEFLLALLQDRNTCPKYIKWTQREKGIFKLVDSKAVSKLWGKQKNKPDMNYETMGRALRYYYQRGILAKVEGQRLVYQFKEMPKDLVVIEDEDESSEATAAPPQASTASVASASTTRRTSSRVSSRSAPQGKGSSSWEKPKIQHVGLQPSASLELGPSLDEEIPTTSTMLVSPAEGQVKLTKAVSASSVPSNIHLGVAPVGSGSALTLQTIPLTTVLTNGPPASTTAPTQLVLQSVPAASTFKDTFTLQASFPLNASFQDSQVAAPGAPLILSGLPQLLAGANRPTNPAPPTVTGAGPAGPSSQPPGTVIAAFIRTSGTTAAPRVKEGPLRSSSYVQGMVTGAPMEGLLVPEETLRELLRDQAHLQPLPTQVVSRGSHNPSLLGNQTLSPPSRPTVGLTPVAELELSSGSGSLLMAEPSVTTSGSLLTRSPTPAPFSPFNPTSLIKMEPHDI
# ELF1, sequence (P32519 whole entry): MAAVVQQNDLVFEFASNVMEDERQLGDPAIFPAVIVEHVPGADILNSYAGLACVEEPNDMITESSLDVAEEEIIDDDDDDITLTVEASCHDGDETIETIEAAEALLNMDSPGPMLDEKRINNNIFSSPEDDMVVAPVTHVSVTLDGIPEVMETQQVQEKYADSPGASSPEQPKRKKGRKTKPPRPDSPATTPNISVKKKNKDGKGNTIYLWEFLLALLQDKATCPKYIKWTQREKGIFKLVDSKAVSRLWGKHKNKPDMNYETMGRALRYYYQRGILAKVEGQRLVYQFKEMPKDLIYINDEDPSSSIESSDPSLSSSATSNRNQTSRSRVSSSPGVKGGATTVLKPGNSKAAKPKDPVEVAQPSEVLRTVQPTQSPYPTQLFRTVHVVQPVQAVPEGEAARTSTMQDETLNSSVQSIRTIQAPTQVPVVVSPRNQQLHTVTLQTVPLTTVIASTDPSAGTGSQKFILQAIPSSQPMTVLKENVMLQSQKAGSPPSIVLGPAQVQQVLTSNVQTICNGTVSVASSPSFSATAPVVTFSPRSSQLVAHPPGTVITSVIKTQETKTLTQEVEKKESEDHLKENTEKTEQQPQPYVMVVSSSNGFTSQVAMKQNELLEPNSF
# HSF1, sequence (Q00613 whole entry): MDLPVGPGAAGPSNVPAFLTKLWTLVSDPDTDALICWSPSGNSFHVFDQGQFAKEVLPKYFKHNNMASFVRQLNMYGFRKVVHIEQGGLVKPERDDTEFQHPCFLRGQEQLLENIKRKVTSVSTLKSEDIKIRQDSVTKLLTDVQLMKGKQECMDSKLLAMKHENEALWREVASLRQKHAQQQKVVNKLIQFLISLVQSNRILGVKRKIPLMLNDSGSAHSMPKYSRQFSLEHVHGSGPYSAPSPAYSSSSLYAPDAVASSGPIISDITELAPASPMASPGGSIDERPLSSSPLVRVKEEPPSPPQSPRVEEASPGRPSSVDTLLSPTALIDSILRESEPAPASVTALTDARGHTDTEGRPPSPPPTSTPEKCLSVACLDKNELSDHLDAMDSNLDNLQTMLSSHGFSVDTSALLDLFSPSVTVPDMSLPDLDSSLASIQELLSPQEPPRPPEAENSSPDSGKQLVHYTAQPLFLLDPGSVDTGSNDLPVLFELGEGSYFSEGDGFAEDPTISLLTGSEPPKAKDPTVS
# ETV1, sequence (P50549 whole entry): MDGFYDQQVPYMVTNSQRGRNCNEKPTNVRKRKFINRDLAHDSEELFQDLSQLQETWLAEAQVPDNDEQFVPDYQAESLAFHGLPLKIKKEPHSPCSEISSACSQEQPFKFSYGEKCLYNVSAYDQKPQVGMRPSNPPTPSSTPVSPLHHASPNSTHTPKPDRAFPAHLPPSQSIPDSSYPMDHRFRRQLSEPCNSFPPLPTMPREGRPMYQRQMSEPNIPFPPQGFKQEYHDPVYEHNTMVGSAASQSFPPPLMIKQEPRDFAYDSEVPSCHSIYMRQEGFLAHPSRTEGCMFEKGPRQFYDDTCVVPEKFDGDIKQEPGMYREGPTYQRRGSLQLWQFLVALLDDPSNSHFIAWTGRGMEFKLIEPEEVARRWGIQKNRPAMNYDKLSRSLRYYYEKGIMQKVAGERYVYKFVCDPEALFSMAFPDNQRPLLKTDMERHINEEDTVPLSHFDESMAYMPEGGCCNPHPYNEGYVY
# SPIB, sequence (Q01892 whole entry): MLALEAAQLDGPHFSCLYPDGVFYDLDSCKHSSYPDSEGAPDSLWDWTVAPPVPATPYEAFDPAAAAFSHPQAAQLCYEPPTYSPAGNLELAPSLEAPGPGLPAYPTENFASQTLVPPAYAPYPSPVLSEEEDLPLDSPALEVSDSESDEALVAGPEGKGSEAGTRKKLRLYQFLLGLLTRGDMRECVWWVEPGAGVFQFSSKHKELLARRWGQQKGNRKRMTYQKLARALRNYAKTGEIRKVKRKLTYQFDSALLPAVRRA
sequence,measurement,setting,value
CCTATG,binding signal,[1],"1.14 fold enrichment (6-mer frequency, TF over GST control)"
same,binding signal,[2],"1.31 fold enrichment (6-mer frequency, TF over GST control)"
same,binding signal,[3],"1.31 fold enrichment (6-mer frequency, TF over GST control)"
same,binding signal,[4],"1.14 fold enrichment (6-mer frequency, TF over GST control)"
same,binding signal,[5],"1.27 fold enrichment (6-mer frequency, TF over GST control)"
same,binding signal,[6],"1.14 fold enrichment (6-mer frequency, TF over GST control)"
same,binding signal,[7],"1.21 fold enrichment (6-mer frequency, TF over GST control)"
same,binding signal,[8],"1.19 fold enrichment (6-mer frequency, TF over GST control)"
same,binding signal,[9],"1.18 fold enrichment (6-mer frequency, TF over GST control)"
same,binding signal,[10],"1.17 fold enrichment (6-mer frequency, TF over GST control)"
same,binding signal,[11],"1.28 fold enrichment (6-mer frequency, TF over GST control)"
same,binding signal,[12],"1.05 fold enrichment (6-mer frequency, TF over GST control)"
same,binding signal,[13],"1.1 fold enrichment (6-mer frequency, TF over GST control)"
same,binding signal,[14],"1.3 fold enrichment (6-mer frequency, TF over GST control)"
same,binding signal,[15],"1.35 fold enrichment (6-mer frequency, TF over GST control)"
same,binding signal,[16],"1.25 fold enrichment (6-mer frequency, TF over GST control)"
same,binding signal,[17],"1.52 fold enrichment (6-mer frequency, TF over GST control)"
same,binding signal,[18],"1.02 fold enrichment (6-mer frequency, TF over GST control)"
same,binding signal,[19],"1.24 fold enrichment (6-mer frequency, TF over GST control)"
